From PubChem BioAssay (NCI)
About 83,000 compounds went through this panel and 20% of them were active in at least one assay; those are over-represented in the sample as a whole.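 Values shown are percent growth following 48 h exposure of cells in 96-well plates to a single concentration of compound; below 10 was considered active.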 Values without a mark were called inactive. The source made the active and inactive calls.

Tested on: MDA-MB-468 breast
Assay: NCI-60 one-dose screen, 48 h (100 = growth as untreated, 0 = no growth, -100 = all killed)
Details: 10 µM unless noted

O=S(=O)(NCCNc1cc(-c2cn(-c3ccccc3)nc2-c2cccc(O)c2)ccn1)c1ccc(Cl)cc1
growth: -24.6% (active)

O=C(Cn1cccc(Nc2ccccc2)c1=O)Nc1ccccc1
growth: 95.1%

CN(C)c1ccc(N=C2C=CC(=O)C=C2)cc1
growth: 12.5%

CCCCCCCCCCCCCCCCCCOc1ccccc1CC(=O)NCC[N+]1(C)CCOCC1
growth: 13.7%

CCN(CC)CCn1c(=O)c2cc(OC)c(OC)cc2c2ccc3cc4c(cc3c21)OCO4
growth: -13.5% (active)

COC(=O)/C(CCC=C(C)C)=C1\[C@@H](OC(C)=O)C[C@@]2(C)[C@H]1C[C@@H](O)[C@H]1[C@@]3(C)CC[C@H](NCc4ccccc4)[C@@H](C)[C@@H]3CC[C@@]12C
growth: 76.8%

Nc1cc(N)c(N)cc1N
growth: 84.7%

O=C(c1ccccc1)C1OC1c1ccc([N+](=O)[O-])cc1 (configuration not stated)
growth: 29.2%

Oc1c(C(Nc2ccccc2)c2ccccc2)ccc2cccnc12 (configuration not stated)
growth: 17.8%

C[N+](C)(C)c1ncnc2nc[nH]c12
growth: 90.3%

N=C(N)c1ccc(-c2ccc(-c3ccc(Cl)c(Cl)c3)s2)cc1
growth: -61.6% (active)

COC(c1ccccc1)C(Br)C(=O)c1ccccc1 (configuration not stated)
growth: 94.8%

CC(=O)N(O)c1ccc(/C=C/c2ccccc2)cc1
growth: -63.5% (active)

COc1ccc2sc(NC(=O)CCCCCCNC(=O)C(O)(O)C(F)(F)F)nc2c1
growth: -11.7% (active)

O=C1CC(=NCC(=O)n2c(-c3ccccc3)nc3ccccc32)NN1
growth: 94%

O=C(O)c1ccc2cccnc2c1O
growth: -31.1% (active)

O=C1c2ccccc2C2N1CCC1CCc3ccccc3N12 (configuration not stated)
growth: 95.1%

Cc1ccc(C2=Nn3c(nnc3-c3ccccc3)SC2)cc1
growth: 25.1%

COc1ccc(-c2nnc(SCC(=O)Nc3ccc(C(=O)/C=C/c4ccc(Cl)cc4)cc3)o2)cc1OC
growth: 99.4%

Cc1ccc2[nH]c3nc4cccnc4c(C)c3c2c1
growth: -35% (active)

CCOC(=O)Cc1cc(Br)c(OCc2ccccc2)c(Br)c1
growth: 110%

COc1cc(C(=O)/C=C/c2c(-c3cccs3)nc3sc(C)cn23)cc(OC)c1OC
growth: -4.34% (active)

COC(=O)[C@H](CCCCNC(=O)OCc1ccccc1)NC(=O)[C@@H](NC(=O)Nc1cc(C(F)(F)F)cc(C(F)(F)F)c1)C(C)C
growth: -12.9% [100 µM] (active)

CCCCC(CCCCCC(CCCC)NCc1ccc2c(c1)OCO2)NCc1ccc2c(c1)OCO2 (configuration not stated)
growth: -90.7% (active)

CCCCNC(=O)c1cc([N+](=O)[O-])cc(C2CCCCC2)c1O
growth: -1.64% (active)

COc1ccc(Cn2cc(C(=O)N=Nc3c(O)[nH]c4c(C)cccc34)nn2)cc1
growth: 89.2%

CC[n+]1c(/C=C/c2ccc(N3CCCC3)cc2)cccc1/C=C/c1ccc(N2CCCC2)cc1
growth: -85.8% (active)

Cc1ccc(N(CSc2ccc(Cl)cc2)CSc2ccc(Cl)cc2)cc1
growth: 91.5%

C/C(=N\O)c1ccc(Cl)cc1
growth: 108%

CCSc1cnnc2ccccc12
growth: 105%

O=S(=O)(O)c1ccc(N=NSc2ccc3ccccc3c2)cc1
growth: 108%

Nc1ncnc2c1c(-c1ccc(Oc3ccccc3)cc1)nn2C[C@@H]1SSC[C@@H]1O
growth: -27.7% (active)

Fc1ccc2[nH]cc(-c3nonc3-c3c[nH]c4ccc(Br)cc34)c2c1
growth: 44.3%

COc1ccc(S(=O)(=O)n2ccc(-c3ccc4c(c3)CCC(C)(C)O4)n2)cc1OC
growth: 28.4%

O=C(CN1C(=O)CCC1=O)Nc1ncc(Cc2ccc(F)cc2)s1
growth: 109%

O=C(Nc1cccc(Cl)c1)OCC(COC(=O)Nc1cccc(Cl)c1)(COC(=O)Nc1cccc(Cl)c1)[N+](=O)[O-]
growth: 16.5%

C=C(C[n+]1ccccc1)[C@@H]1CC[C@]2(C(=O)OC)CC[C@]3(C)[C@H](CC[C@@H]4[C@@]5(C)CC[C@H](O)C(C)(C)[C@@H]5CC[C@]43C)[C@@H]12
growth: 86.3%
